A selection: hits, their analogues and other compounds. The true share with any hit is near 2%.
LEDGF integ inh = blockers of LEDGF/p75-dependent integrase strand transfer – biochemical, TR-FRET, high throughput, primary screen | TR-FRET IN-LEDGF/p75 DNA integration, Eu/Cy5 | inhibition, % at 3.7 µM | hit rate 0.64% among 370,000 | HIV-1 integrase (with human LEDGF/p75);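 active = inhibition above the screen-wide mean plus 3 SD, cut at about 13% in these data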;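 note: signal is the Cy5 over europium emission ratio at 671 and 618 nm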
Rin1-Abl PPI inh = inhibitors of Rin1-Abl protein binding, primary screen, biochemical, TR-FRET; AID 588664, 2011; hit rate 0.4% among 360,000; inhibition, % at 7.35 µM; in the data active = inhibition above about 5%, passing the limit was not always enough
TCR-CD3 inh = inhibitors of human TCR-CD3 interaction, primary screen, biochemical, fluorescence, TAMRA-labeled TCR probe. inhibition, % at 9.4 µM. hit rate 0.37% among 360,000; in the data active = inhibition above about 19%;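 note: recombinant mutant TCR 2C K166C tagged with TAMRA read by polarization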
MBD2 inh = inhibitors of MBD2 binding to methylated DNA, primary screen, biochemical, TR-FRET, DNA-binding domain, human; Methyl-CpG-binding domain protein 2 (Homo sapiens), Q9UBB5; MBD2 binding to methylated oligonucleotide; inhibition, % at 4.4 µM; hit rate 0.31% among 370,000; AID 686964, 2013; in the data active = inhibition above about 13%
UHRF1 binding = UHRF1 methylated DNA binding inhibitors, primary screen, counter-screen for MBD2 inhibitor project, biochemical, TR-FRET, human UHRF1, single concentration | UHRF1 binding to methylated oligo | hit rate 0.75% among 370,000 | inhibition, % at 4.4 µM | AID 687016, 2013; in the data active = inhibition above about 21%;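 note: UHRF1 SRA domain binding a hemimethylated CpG hairpin DNA probe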
Rin1 Abl conf = Rin1-Abl binding inhibitor retest, confirmation, biochemical, TR-FRET | shares compounds with Rin1-Abl PPI inh | purified proteins | inhibition, % at 7.35 µM | hit rate 49% among 1,300; in the data active = inhibition above about 6.5%
GFP quench-1 = GFP fluorescence inhibitors and quenchers, artefact control for Rin1-Abl interaction inhibitor project, biochemical | AID 602125, 2011 | inhibition, % at 6.75 µM | inhibitors/quenchers counterscreen | hit rate 8.5% among 1,300 | shares compounds with Rin1-Abl PPI inh; in the data active = inhibition above about 6.5%;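 note: ABL1-eGFP fusion protein alone without its partner RIN1-SBP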
GFP quench DR = GFP fluorescence inhibitors and quenchers, dose response, artefact control for Rin1-Abl interaction inhibitor project, biochemical; shares compounds with Rin1-Abl PPI inh; GFP fluorescence interference/quenching counterscreen; IC50, µM; 230 tested, under 10 active; AID 602182, 2012;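 note: ABL1-eGFP fusion protein alone without its RIN1 binding partner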
GFP quench-2 = GFP fluorescence inhibitors and quenchers, late-stage follow-up, artefact control for Rin1-Abl interaction inhibitor project, biochemical, dose response | IC50, µM | 25 tested, under 10 active | GFP fluorescence quenching counterscreen | shares compounds with Rin1-Abl PPI inh
Large screens that a line does not name were inactive (follow-up assays come after a bar, where shown). Unless noted, the rule behind the calls is not given here.

CC(Cc1ccccc1)NCc1ccccc1O (centres undefined)	UHRF1 binding 34.8
c1ccc(-c2nc3ccccc3nc2-c2ccc(CN3CCC(n4nnc5ccccc54)CC3)cc2)cc1	none (no result: Rin1-Abl PPI inh)
COc1cccc(C(=O)C2CN(C)CC2c2ccc(Cl)cc2)c1 (centres undefined)	UHRF1 binding 69.7
Cc1nc2c(=O)n(C)c(=O)nc-2n(C)n1	Rin1-Abl PPI inh 37.1, MBD2 inh 16.1 | Rin1 Abl conf 45.4 | GFP quench-1 inactive | GFP quench DR inactive
C[C@@H]1CN([C@@H](C)CO)C(=O)CCCn2nncc2CO[C@H]1CN(C)C(=O)Oc1ccccc1	none
O=C(NCCN1CCC2(CC1)C(=O)NCN2c1ccccc1)c1ccc(F)cc1	none (no result: Rin1-Abl PPI inh)
Cn1cc(C(=O)OCC(=O)Nc2ccccc2)c2ccccc21	none
CN1CCCC2c3ccccc3CCC21 (centres undefined)	UHRF1 binding 21.6
CC(C)COC(=O)N1Cc2ccccc2-n2nncc2C1	none
CN1CCN(CCOC2c3ccccc3CSc3ccc(Cl)cc32)CC1 (centres undefined)	none
O=C1CC=C2C3CC4N(CCC45c4cc(O)c(O)cc4N1C25)CC3=CCBr (centres undefined)	LEDGF integ inh 62.1, Rin1-Abl PPI inh 31.1, TCR-CD3 inh 50.3, MBD2 inh 15.3, UHRF1 binding 31.1
Brc1ccc2c(c1)-n1nncc1CNC2	UHRF1 binding 34.9 (no result: Rin1-Abl PPI inh)
Nc1c(C(=O)NC2CCCC2)c2nc3ccccc3nc2n1CC1CCCO1 (centres undefined)	Rin1-Abl PPI inh 19.2 | Rin1 Abl conf inactive | GFP quench-1 inactive
CCOC(=O)c1c(NS(=O)(=O)c2ccccc2)n(CCCOC)c2nc3ccccc3nc12	LEDGF integ inh 20.0, Rin1-Abl PPI inh 33.4 | Rin1 Abl conf inactive | GFP quench-1 inactive
CN1C(=O)C(c2ccc([N+](=O)[O-])cc2[N+](=O)[O-])C(=O)N(C)C1=O	UHRF1 binding 20.9
O=[N+]([O-])c1ccc(Cl)c([N+](=O)[O-])c1	none
O=C1NCN(c2ccccc2)C12CCN(C(c1cc3ccccc3o1)c1nnnn1Cc1ccccc1)CC2 (centres undefined)	none
CCOC(=O)N1CCC(NC(=O)CCc2nc(C3=CCN(C)CC3)no2)CC1	Rin1-Abl PPI inh 69.6 | Rin1 Abl conf 50.0 | GFP quench-1 inactive | GFP quench DR inactive | GFP quench-2 inactive
Nc1c2c(nc3sc4c(c13)CCCC4)CCCCC2	none
CN(C(=O)Oc1ccc(Cl)c2cccnc12)c1ccccc1	UHRF1 binding 21.3
O=C(NCCN1CCC2(CC1)C(=O)NCN2c1ccccc1)c1ccc(Cl)cc1	none (no result: Rin1-Abl PPI inh)
CCOC(=O)[C@]12Cc3cc(OC)ccc3[C@H]1N(CC(=O)OC)C(=O)c1ccccc12	UHRF1 binding 23.6 (no result: Rin1-Abl PPI inh)
O=C1NC(=O)N(Cc2ccccc2)C(=O)/C1=C\C=C\c1ccco1	UHRF1 binding 27.9
COc1ccc(Cn2c(N)c(C(=O)NCc3ccco3)c3nc4ccccc4nc32)cc1OC	Rin1-Abl PPI inh 15.3 | Rin1 Abl conf inactive | GFP quench-1 inactive
Nc1c2c(nc3sc4c(c13)CCCC4)CCCC2	UHRF1 binding 28.8
C=CCN(CC#CCO)Cc1ccc(OC)cc1OC	none (no result: Rin1-Abl PPI inh, TCR-CD3 inh)
CC(C)N(C(=O)CCl)c1ccccc1	none
Cc1ccc(-n2c(C)cc(/C=C3/C(=O)NC(=O)N(Cc4ccco4)C3=O)c2C)cc1	LEDGF integ inh 28.4
CCCC1(CC(C)CC)C(=O)NC(=O)NC1=O (centres undefined)	none
Cc1cc(/C=C2\C(=O)NC(=O)N(Cc3ccccc3Cl)C2=O)c(C)n1-c1ccc(C(=O)O)cc1	UHRF1 binding 22.1
CCOC(=O)[C@]12Cc3cc(OC)ccc3[C@H]1N(CC(=O)OC)C(=O)c1cc(OC)ccc12	none (no result: Rin1-Abl PPI inh)
CCn1nc(-c2ccccc2)nc2c(=O)n(C)c(=O)nc1-2	Rin1-Abl PPI inh 27.5 (no result: LEDGF integ inh, TCR-CD3 inh, MBD2 inh, UHRF1 binding)
N#CCC[C@@H]1CC[C@]2(CCCN(Cc3ccccn3)C2)O1	none (no result: Rin1-Abl PPI inh, TCR-CD3 inh)
Nc1c(C(=O)OCC2CCCO2)c2nc3ccccc3nc2n1Cc1cccs1 (centres undefined)	none
C=CCN1C(=O)NC(=O)/C(=C/C=C/c2ccccc2)C1=O	none
CC(C)(C)NC(=O)C1CN=C(c2ccccc2)c2cc(Cl)ccc2N1C(=O)C1CCC1 (centres undefined)	none (no result: Rin1-Abl PPI inh, TCR-CD3 inh)
COc1cc2cc(C(=O)N3CC(COS(C)(=O)=O)c4ccc(O)cc43)[nH]c2c(OC)c1OC (centres undefined)	none (no result: LEDGF integ inh, TCR-CD3 inh, MBD2 inh, UHRF1 binding)
C[C@]12CC[C@H](O)CC1=CC(=O)C1C2CC[C@]2(C)C(=O)CCC12 (some centres undefined)	Rin1-Abl PPI inh 12.9 | Rin1 Abl conf inactive | GFP quench-1 inactive
C[C@H](CO)N1C[C@H](C)[C@@H](CN(C)C(=O)Oc2ccc3ccccc3c2)OCc2cnnn2CCCC1=O	none
CCN(C(=O)COC(=O)c1cn(C)c2ccccc12)c1ccc(F)cc1	UHRF1 binding 21.6
COc1ccc(C(=O)C2CN(C)CC2c2ccc(Cl)cc2)cc1 (centres undefined)	none
CC1CC2(C)C(=CC1=O)CCC1C3CCC(C)(O)C3(C)CC3OC312 (centres undefined)	none
CCCCCn1c(NC(=O)c2ccco2)c(C(=O)OCC)c2nc3ccccc3nc21	none (no result: LEDGF integ inh, TCR-CD3 inh, MBD2 inh, UHRF1 binding)
Cc1ccc(-n2c(C)cc(/C=C3/C(=O)NC(=O)N(C)C3=O)c2C)cc1	none
Cc1ccc(CNCCc2ccccc2F)cc1	UHRF1 binding 24.9
COc1cc2c(c3oc4cccc(O)c4c(=O)c13)[C@@H]1C=CO[C@@H]1O2	none (no result: Rin1-Abl PPI inh, TCR-CD3 inh)
Clc1ccc2c(c1)C(OC1CN3CCC1CC3)c1ccccc1CS2 (centres undefined)	Rin1-Abl PPI inh 9.7 | Rin1 Abl conf inactive | GFP quench-1 inactive
NC(=O)C1(N2CCCCC2)CCN(Cc2ccccc2)CC1	Rin1-Abl PPI inh 7.9 | Rin1 Abl conf inactive | GFP quench-1 inactive

From PubChem
